Test results from PubChem BioAssay AID720631 (The Scripps Research Institute Molecular Screening Center, 2013).
Some of the results follow. Values without a mark were called inactive. Activity calls are given as the source filed them.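 Rule for the calls: active = inhibition above the mean of compounds lying within the control limits plus 3 SD (cut at about 16% in these data); inactive = the rest.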

molecular target: Fibrinogen beta chain (Homo sapiens) (UniProt P02675); test: inhibitors of Tn6 peptide binding to fibrin DD(E), confirmation, biochemical, fluorescence polarization, human fibrin, Tn6 probe (AID 720631); conditions: FP displacement of TRITC-Tn6 peptide from DD(E); at 8.3 µM; stronger effect = higher value; 0% = per-plate median of test wells;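 note: 0% = plate median of compound wells and 100% = inhibitor peptide control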
Sequence (P02675 whole entry, looked up): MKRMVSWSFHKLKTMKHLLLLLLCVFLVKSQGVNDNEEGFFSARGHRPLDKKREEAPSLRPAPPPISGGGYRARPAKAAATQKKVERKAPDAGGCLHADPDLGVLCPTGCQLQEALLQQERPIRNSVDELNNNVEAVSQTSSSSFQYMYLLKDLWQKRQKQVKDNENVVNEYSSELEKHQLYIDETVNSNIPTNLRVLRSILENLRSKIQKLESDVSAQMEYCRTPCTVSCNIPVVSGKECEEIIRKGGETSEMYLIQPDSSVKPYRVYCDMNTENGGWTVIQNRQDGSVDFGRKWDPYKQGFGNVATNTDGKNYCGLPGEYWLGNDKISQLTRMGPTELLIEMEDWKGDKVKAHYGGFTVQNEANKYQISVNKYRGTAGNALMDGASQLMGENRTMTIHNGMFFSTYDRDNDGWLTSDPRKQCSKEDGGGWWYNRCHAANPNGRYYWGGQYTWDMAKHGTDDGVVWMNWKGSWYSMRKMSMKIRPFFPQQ

Compound | inhibition
Cc1cc2cc(CNC(=O)c3ccc(S(=O)(=O)N4CCOCC4)cc3)ccc2[nH]1 | -6.87%
COc1ccc(Nc2nc(-c3ccccc3)cs2)cc1 | -0.61%
O=C(Nc1cccc(-c2nc3ccccc3[nH]2)c1)c1ccc(C(=O)Nc2cccc(-c3nc4ccccc4[nH]3)c2)cc1 | 29.2% (active)
CCOC(=O)N1CCN(Cc2nc(N)nc(Nc3ccc(C)cc3)n2)CC1 | -3.1%
Oc1ccc(N=Cc2sc3ccccc3c2Cl)cc1 | -11.2%
Cc1ccc(NC(=O)CN2CCc3ccccc3C2)cc1 | -6.7%
CONc1nc2nonc2nc1NOC | -1.66%
CN1c2ccc(C=O)c3c(C=O)ccc(c23)N(C)C1(C)C | -6.98%
Cc1ccc(-c2nc(C)sc2CC(=O)O)cc1 | 1.06%
CCc1cc(-c2nnc(SCC(=O)NC3CC3)n2C)cs1 | 2.54%
COc1cc(NC(=O)c2ccc(CNc3c(N4CCCC4)c(=O)c3=O)cc2)cc(OC)c1OC | -4.66%
O=C(NCCNc1ccccc1[N+](=O)[O-])c1ccccc1F | -1.55%
CCOCC(=O)NCc1ccc2c(c1)cc(C)n2C | 0.62%
Cc1nn(C)cc1N1C(=O)c2cccc3c(N)ccc(c23)C1=O | 1.67%
Cc1cc(C)c2nc(NC(=O)C3CCCO3)sc2c1 (stereo unspecified) | 4.35%
Cc1nnsc1S(=O)(=O)Cc1ccccc1Cl | -10.5%
O=c1cc(Cn2nnc(-c3ccc(Cl)cc3)n2)nc2sccn12 | -6.19%
O=c1[nH]n(-c2ccc([N+](=O)[O-])cc2)c(=O)c2ccccc12 | 12.3%
Cc1ccc(-c2nn(-c3ccccc3)cc2/C=C/C(=O)Nc2cccc(S(N)(=O)=O)c2)cc1 | 4.74%
CCC1C(=O)NCCN1C(=O)c1ccc2nc(Cc3ccc(OC)cc3)oc2c1 (stereo unspecified) | -13.1%
Cc1cc2nc3c(=O)[nH]c(=O)nc-3n(C[C@H](O)[C@H](O)[C@H](O)CO)c2cc1C | 12.4%
CCc1ccccc1NC(=S)Nc1cc(OC)c(NC(=O)C(C)C)cc1OC | -4.51%
COc1ccc(N2C(=O)NC(NS(=O)(=O)c3ccc(Cl)cc3)(C(F)(F)F)C2=O)cc1 (stereo unspecified) | 1.83%
Cc1cc2ccccc2n1CCNC(=O)COc1ccc2ccccc2c1 | 12.1%
COc1ccc(Nc2nc(-c3cccnc3)nc3ccccc23)cn1 | -6.63%
O=C(CCl)NNc1cccc(Cl)n1 | 4.87%
